Screening results deposited in PubChem BioAssay by Buhrlage Lab, Dana-Farber Cancer Institute and Novartis Institutes for BioMedical Research (Cambridge, Mass).
In the library only some 14% were active in any assay of this set; here they are far more common.
USP28 block – inhibitors of human USP28 deubiquitinase; purified USP28, Ub-rhodamine cleavage fluorescence, 30 min; inhibition, % at 25 µM; 3% of 47,000 active; AID 1645857, 2021
USP17 inh – inhibitors of human USP17 deubiquitinase | Ubiquitin carboxyl-terminal hydrolase 17-like protein 5 (Homo sapiens), A8MUK1 | purified USP17, Ub-rhodamine cleavage fluorescence, 3 h | inhibition, % at 50 µM | 6.5% of 47,000 active
USP8 inh – inhibitors of human USP8 deubiquitinase; purified USP8, Ub-rhodamine cleavage fluorescence, 30 min; AID 1645853, 2021; 4.2% of 47,000 active; inhibition, % at 20 µM
USP10 inh – inhibitors of human USP10 deubiquitinase; purified USP10, Ub-rhodamine fluorescence, 60 min; 1.1% of 47,000 active; inhibition, % at 20 µM
USP30 block – inhibitors of human USP30 deubiquitinase. 5.3% of 47,000 active. inhibition, % at 25 µM. Ubiquitin carboxyl-terminal hydrolase 30 (Homo sapiens), Q70CQ3. purified USP30, Ub-rhodamine cleavage fluorescence
Numbers without * were called inactive; . = no result shown. Cut-off read from the data, not from the text of the source: active = inhibition above about 30%; inactive = the rest.

SMILES	USP28 block	USP17 inh	USP8 inh	USP10 inh	USP30 block
Cc1ccc(C(CNC(=O)COc2ccccc2C)N2CCCCC2)o1 (centres undefined)	-1	2	9	2	15
O=C(NCCc1cccnc1)c1nc(-c2cn(-c3nccs3)cn2)n2ccccc12	-5	45*	-16	-11	-108
COCCCNS(=O)(=O)c1ccc(-c2cc(C(F)(F)F)on2)s1	.	1	1	0	.
COc1ccc(NC(=O)c2ccc3[nH]c4c(c3c2)CC(C)CC4)cc1 (centres undefined)	2	31*	26	4	-3
COc1ccc(-n2c(SCC(=O)Nc3cc(Cl)ccc3C(=O)O)nc3ccccc3c2=O)cc1Cl	.	93*	39*	59*	.
C[C@@H](NC(=O)c1ccc2c(c1)OCCO2)c1nc2cc(-c3ccccc3F)ncn2n1	47*	66*	-6	5	78*
Cc1c(C(=O)N2CCN(c3cccc(Cl)c3)CC2)oc2c1C(=O)CC(C)(C)C2	-3	-8	-23	-3	-25
CCN1CCCC1CNC(=O)Cn1ncn2nc(-c3ccc(OC)cc3)cc2c1=O (centres undefined)	-7	17	-3	-1	-13
O=C1CC(c2nc3ccccc3n2CCC2CCCCC2)CN1c1ccccc1 (centres undefined)	-3	-4	-9	12	11
CSCCC1NC2(C(=O)N(Cc3cccc4ccccc34)c3ccccc32)C2C(=O)N(Cc3ccccc3)C(=O)C12 (centres undefined)	6	-7	-7	4	30
O=C(Nc1ccc2c(c1)nc1n2CCCCC1)C1c2ccccc2Oc2ccccc21	18	48*	6	-1	8
CN(C)C(=O)c1ccc(Nc2nc(-c3cccnc3)nc3ccccc23)cc1	0	37*	-19	-12	-50
Nc1nonc1C(=O)NCCNCc1cccc(OCc2ccc(Cl)cc2)c1	56*	9	-3	2	17
COc1ccc(CN(C(=O)c2cc(-c3ccc(C)cc3)on2)C2CCS(=O)(=O)C2)cc1 (centres undefined)	17	25	6	2	50*
COc1ccc(Cl)cc1NC(=O)Cn1nc2c3c(C)c(C)sc3ncn2c1=O	2	18	13	-4	-4
CCCCC(=O)N1CCC2(CC1)NC(=O)N(CCOc1ccccc1)C2=O	-3	0	-4	3	5
COc1ccccc1NC(=O)C(C)C1CCN(C(=O)Nc2ccccc2)CC1 (centres undefined)	-5	-12	-7	-1	-12
O=C(Cc1cccc(F)c1)NCC(=O)Nc1nc2ccccc2[nH]1	2	21	-10	5	2
Cc1nc(C2CN(C(=O)c3cccc4c3OCCO4)CCO2)cc(=O)[nH]1 (centres undefined)	1	12	2	2	12
COc1ccc(C(=O)NCCS(=O)(=O)N2CCN(c3ccccc3)CC2)cc1	4	40*	-4	2	-6
O=C(COC(=O)c1cc(Cl)ccc1O)Nc1ccc2c(c1)OCCO2	14	60*	19	11	19
Cc1ccc(-n2c(-c3ccccc3)cn3c4c(=O)[nH]c(=O)n(C)c4nc23)cc1C	5	78*	0	4	-44
COc1ccc(NC(=O)CNC(=O)c2ccc3nc(-n4cccc4)sc3c2)cc1	17	31*	82*	28	-45
Cn1c(=O)[nH]c(=O)c2c1nc(NCc1ccco1)n2CCO	0	0	2	0	20
N#Cc1cnn2ccc(-c3ccc4c(c3)CCC4)nc12	.	34*	-14	-1	.
SMILES	USP28 block	USP17 inh	USP8 inh	USP10 inh	USP30 block
C=C1CCC[C@]2(C)C[C@H]3OC(=O)C(CN4CCC(C(=O)OCC)CC4)[C@H]3CC12 (some centres undefined)	-1	-2	0	0	4
O=C(CSc1ncnc2c1oc1ccccc12)Nc1cccc2ccccc12	0	8	12	15	16
CC(C)Cc1nc2sc3c(NCc4ccccc4)ncnc3c2c2c1COC(C)(C)C2	22	23	6	17	64*
Cc1cc(C(=O)C(=O)Nc2nnc(-c3cccnc3)s2)c(C)n1-c1ccccc1F	-67	-28	37*	-6	-342
O=C(Nc1noc(-c2ccccc2)n1)c1ccc(Br)cc1	7	21	38*	18	25
Cc1c(C(=O)Nc2ccc(F)cc2)nnn1-c1cccc(F)c1	10	29	21	4	37*
NS(=O)(=O)c1ccc(CCNC(=O)Cc2cc(-c3ccc(F)cc3)on2)cc1	2	8	48*	-3	-12
Cn1cc(C(=O)NCc2ccccc2F)c(S(=O)(=O)N2CCCCC2)n1	-14	-49	-348	1	-20
COc1ccc(CNC(=O)NC2CCN(c3ccc(F)cc3)C2=O)cc1 (centres undefined)	0	6	15	1	4
Cc1cccc(C(=O)Nc2nc3c(s2)CCC3)c1	38*	0	5	-12	13
O=S1(=O)CCN(CC2CCCO2)c2c(Oc3ccccc3)nc(F)c(Cl)c21 (centres undefined)	30	60*	92*	5	3
O=C(Nc1cc(-c2ccccc2)nn1CCO)C1CCCC1	10	-3	0	0	11
CC(C)N1CNc2c(c(=O)[nH]c(=O)n2CCc2ccccc2)C1	5	2	-4	2	12
O=C(Nc1ccccc1-c1nc2ccccc2[nH]1)c1ccc(Br)cc1	-10	-12	11	4	-7
N#Cc1cc(-c2ccccc2)nnc1NCc1ccccc1	22	21	10	7	23
O=C(O)c1cn(Cc2ccccc2F)c(=O)c2ccccc12	0	-26	-19	-2	-44
NC1=CC(=O)C(Nc2ccccc2O)=CC1=O	-5	42*	36*	9	-35
CCOc1ccc(NC(=O)Cn2cc(-c3ccccc3)c3ncn(C4CC4)c(=O)c32)cc1	-16	-44	-9	-14	-308
Cc1nc(-c2noc(-c3cccnc3)n2)cn1CC(=O)N1CCN(c2ccccc2F)CC1	-13	10	4	-7	-27
COc1ccc(CNC(=O)C2COc3ccc(OC)cc3C2)cc1 (centres undefined)	21	34*	1	3	0
COc1cccc(-c2nnc(-c3ccccc3NC(=O)c3ccc(C(C)(C)C)cc3)o2)c1	-2	4	-1	4	6
O=C(O)c1cnc(NCc2ccccn2)nc1-c1cccc(Cl)c1	-19	-4	-5	-4	-23
Cn1cc(C2CCCN2C(=O)CCc2nc(-c3ccco3)no2)cn1 (centres undefined)	-8	0	1	-3	-38
Cc1cc2c(cc1C)NC(/C=C/c1ccccc1)C1=C(CC(C)(C)CC1=O)N2 (centres undefined)	-9	-8	-15	-4	-39
CC1=C(C(=O)c2ccc(Cl)cc2)C(c2ccc(C(C)C)cc2)NC(=O)N1 (centres undefined)	0	32*	73*	-5	-106
